Experimental data published in PubChem BioAssay AID1159580 (chemical genetic matrix, 2015).
About 2,000 (36%) of roughly 5,500 compounds were called active. Inconclusive results (about 18%) are left out. The list shows a part of the results. Values without a mark were called inactive. No stated cut-off is given here; in the data, active means normalized growth mostly below about 0.91 (no sharp cut-off); inconclusive means no clear call, values can overlap the other calls; inactive means mostly above about 0.92.

Assay: chemical genetic growth profiling, strain panel (AID 1159580);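 further: tested at 20 µM; growth read once vehicle control cultures reached saturation at 30 °C; 1 = growth at the plate median or of vehicle wells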
Conditions: S. cerevisiae deletion strains, growth OD
[1] = locus YAL040C, strain CLN3, stronger effect = lower value
[2] = locus YER002W, strain NOP16, stronger effect = lower value
[3] = locus YGR229C, strain SMI1, stronger effect = lower value
[4] = locus YMR263W, strain SAP30, stronger effect = lower value
[5] = locus YNL128W, strain TEP1, stronger effect = lower value
[6] = locus YNL153C, strain GIM3, stronger effect = lower value
[7] = locus YNL175C, strain NOP13, stronger effect = lower value
[8] = locus YNL197C, strain WHI3, stronger effect = lower value
[9] = locus YNL224C, strain SQS1, stronger effect = lower value
[10] = locus YOR083W, strain WHI5 (second series), stronger effect = lower value
[11] = locus YCL061C, strain MRC1 (second series), stronger effect = lower value
[12] = locus YDR363W, strain ESC2, stronger effect = lower value
[13] = locus YMR307W, strain GAS1, stronger effect = lower value
[14] = locus YPL055C, strain LGE1, stronger effect = lower value
[15] = locus YPL241C, strain CIN2, stronger effect = lower value

Q: What does the source list for `NC(N)=NCCC[C@H](N)C(=O)O`?
A: normalized growth [1]: 1.09; normalized growth [2]: 1.01; normalized growth (locus YGR078C, strain PAC10, stronger effect = lower value): 0.987; normalized growth [3]: 0.98; normalized growth [4]: 1.01; normalized growth [5]: 0.986; normalized growth [6]: 1.01; normalized growth [7]: 0.981; normalized growth [8]: 0.989; normalized growth [9]: 0.999; normalized growth (locus YNL322C, strain KRE1, stronger effect = lower value): 0.984; normalized growth [10]: 0.975

Q: With `CCCCC#Cc1nc(N)c2ncn([C@@H]3O[C@H](C(=O)NCC)[C@@H](O)[C@H]3O)c2n1` as the compound, how does the normalized growth [1] read?
A: Its normalized growth is 0.949.

Q: What about the normalized growth [11] of the same compound?
A: Its normalized growth is 0.996.

Q: What about the normalized growth [12] of the same compound?
A: Its normalized growth is 1.

Q: What about the normalized growth [2] of the same compound?
A: The normalized growth was 1.

Q: What about the normalized growth [4] of the same compound?
A: The normalized growth was 0.996.

Q: What about the normalized growth [13] of the same compound?
A: Its normalized growth is 1.01.

Q: And the normalized growth [6]?
A: The normalized growth was 1.19.

Q: What about the normalized growth [7] of the same compound?
A: The normalized growth was 0.98.

Q: What about the normalized growth [8] of the same compound?
A: Its normalized growth is 0.982.

Q: And the normalized growth [9]?
A: The normalized growth was 1.01.

Q: And the normalized growth [10]?
A: Its normalized growth is 0.982.

Q: What about the normalized growth [14] of the same compound?
A: The normalized growth was 0.991.

Q: What about the normalized growth [15] of the same compound?
A: The normalized growth was 0.994.

Q: Which normalized growth (locus YAL013W, strain DEP1, stronger effect = lower value) does the source give for `COc1nc(C)nc(Cl)c1NC1=NCCN1` here?
A: The normalized growth was 1.01.

Q: And the normalized growth [1]?
A: The normalized growth was 0.999.

Q: And the normalized growth [11]?
A: The normalized growth was 0.999.

Q: What about the normalized growth (locus YDR150W, strain NUM1, stronger effect = lower value) of the same compound?
A: The normalized growth was 0.996.

Q: What about the normalized growth [12] of the same compound?
A: The normalized growth was 1.01.

Q: And the normalized growth [2]?
A: The normalized growth was 0.987.

Q: What about the normalized growth [3] of the same compound?
A: The normalized growth was 1.01.

Q: What about the normalized growth (locus YJR075W, strain HOC1, stronger effect = lower value) of the same compound?
A: The normalized growth was 0.99.

Q: And the normalized growth [4]?
A: The normalized growth was 0.998.

Q: What about the normalized growth [13] of the same compound?
A: The normalized growth was 1.01.

Q: And the normalized growth [5]?
A: The normalized growth was 1.01.

Q: And the normalized growth [7]?
A: The normalized growth was 1.

Q: And the normalized growth [8]?
A: Its normalized growth is 1.

Q: What about the normalized growth [9] of the same compound?
A: Its normalized growth is 1.01.

Q: And the normalized growth [10]?
A: Its normalized growth is 1.01.

Q: And the normalized growth [14]?
A: The normalized growth was 0.998.

Q: And the normalized growth [15]?
A: The normalized growth was 0.997.

Q: For `Cc1c(C(=S)Nc2ccccc2)sc2ccccc12`, which normalized growth (locus YAR019C, strain CDC15, stronger effect = lower value) is on record?
A: The normalized growth was 0.943.

Q: And the normalized growth (locus YBL105C, strain PKC1, stronger effect = lower value)?
A: The normalized growth was 0.958.

Q: And the normalized growth (locus YBR135W, strain CKS1, stronger effect = lower value)?
A: The normalized growth was 0.935.

Q: What about the normalized growth (locus YBR136W, strain MEC1, stronger effect = lower value) of the same compound?
A: Its normalized growth is 0.947.

Q: What about the normalized growth (locus YBR160W, strain CDC28, stronger effect = lower value) of the same compound?
A: The normalized growth was 0.948.

Q: What about the normalized growth (locus YDL017W, strain CDC7, stronger effect = lower value) of the same compound?
A: The normalized growth was 0.964.

Q: What about the normalized growth (locus YDL028C, strain MPS1, stronger effect = lower value) of the same compound?
A: Its normalized growth is 0.953.

Q: And the normalized growth (locus YDL101C, strain DUN1, stronger effect = lower value)?
A: Its normalized growth is 0.961.

Q: What about the normalized growth (locus YDL108W, strain KIN28, stronger effect = lower value) of the same compound?
A: Its normalized growth is 0.946.

Q: What about the normalized growth (locus YDL132W, strain cdc53, stronger effect = lower value) of the same compound?
A: The normalized growth was 0.967.

Q: And the normalized growth (locus YDL214C, strain PRR2, stronger effect = lower value)?
A: The normalized growth was 0.881.

Q: And the normalized growth (locus YDR052C, strain DBF4, stronger effect = lower value)?
A: Its normalized growth is 0.959.

Q: And the normalized growth (locus YDR054C, strain cdc34, stronger effect = lower value)?
A: Its normalized growth is 0.938.

Q: What about the normalized growth (locus YDR226W, strain ADK1, stronger effect = lower value) of the same compound?
A: Its normalized growth is 0.941.

Q: What about the normalized growth (locus YDR477W, strain SNF1, stronger effect = lower value) of the same compound?
A: Its normalized growth is 0.887.

Q: What about the normalized growth (locus YER123W, strain YCK3, stronger effect = lower value) of the same compound?
A: The normalized growth was 0.882.

Q: What about the normalized growth (locus YER133W, strain GLC7, stronger effect = lower value) of the same compound?
A: Its normalized growth is 0.865.

Q: And the normalized growth (locus YFL009W, strain cdc4, stronger effect = lower value)?
A: The normalized growth was 0.943.

Q: And the normalized growth (locus YFL029C, strain CAK1, stronger effect = lower value)?
A: Its normalized growth is 0.941.

Q: And the normalized growth (locus YFR003C, strain YPI1, stronger effect = lower value)?
A: The normalized growth was 0.949.

Q: What about the normalized growth (locus YFR019W, strain FAB1, stronger effect = lower value) of the same compound?
A: The normalized growth was 0.948.

Q: And the normalized growth (locus YFR028C, strain CDC14, stronger effect = lower value)?
A: The normalized growth was 0.969.

Q: And the normalized growth (locus YGR040W, strain KSS1, stronger effect = lower value)?
A: Its normalized growth is 0.867.

Q: And the normalized growth (locus YGR052W, strain FMP48, stronger effect = lower value)?
A: The normalized growth was 0.968.

Q: And the normalized growth (locus YGR092W, strain DBF2, stronger effect = lower value)?
A: Its normalized growth is 0.728.

Q: And the normalized growth (locus YHR030C, strain SLT2, stronger effect = lower value)?
A: Its normalized growth is 0.809 (active).

Q: And the normalized growth (locus YHR079C, strain IRE1, stronger effect = lower value)?
A: Its normalized growth is 0.816.

Q: And the normalized growth (locus YHR082C, strain KSP1, stronger effect = lower value)?
A: Its normalized growth is 0.863.

Q: And the normalized growth (locus YHR205W, strain SCH9, stronger effect = lower value)?
A: The normalized growth was 0.861.

Q: What about the normalized growth (locus YIL147C, strain SLN1, stronger effect = lower value) of the same compound?
A: Its normalized growth is 0.951.

Q: And the normalized growth (locus YJL095W, strain BCK1, stronger effect = lower value)?
A: Its normalized growth is 0.886.

Q: What about the normalized growth (locus YJL128C, strain PBS2, stronger effect = lower value) of the same compound?
A: Its normalized growth is 0.95.

Q: What about the normalized growth (locus YJL157C, strain FAR1, stronger effect = lower value) of the same compound?
A: Its normalized growth is 0.863.

Q: What about the normalized growth (locus YJR016C, strain ILV3, stronger effect = lower value) of the same compound?
A: Its normalized growth is 0.946.

Q: What about the normalized growth (locus YJR066W, strain TOR1 (second series), stronger effect = lower value) of the same compound?
A: The normalized growth was 0.818.

Q: What about the normalized growth (locus YJR066W, strain TOR1, stronger effect = lower value) of the same compound?
A: The normalized growth was 0.899.

Q: And the normalized growth (locus YKL048C, strain ELM1, stronger effect = lower value)?
A: The normalized growth was 0.933.

Q: And the normalized growth (locus YKL067W, strain YNK1, stronger effect = lower value)?
A: Its normalized growth is 0.884.

Q: What about the normalized growth (locus YKL101W, strain HSL1, stronger effect = lower value) of the same compound?
A: Its normalized growth is 0.917.

Q: What about the normalized growth (locus YKL193C, strain SDS22, stronger effect = lower value) of the same compound?
A: The normalized growth was 0.94.

Q: What about the normalized growth (locus YKL203C, strain TOR2, stronger effect = lower value) of the same compound?
A: Its normalized growth is 0.925.

Q: What about the normalized growth (locus YLR113W, strain HOG1, stronger effect = lower value) of the same compound?
A: Its normalized growth is 0.915.

Q: And the normalized growth (locus YLR133W, strain CKI1, stronger effect = lower value)?
A: Its normalized growth is 0.888.

Q: What about the normalized growth (locus YLR403W, strain SFP1, stronger effect = lower value) of the same compound?
A: The normalized growth was 0.81.

Q: What about the normalized growth (locus YML070W, strain DAK1, stronger effect = lower value) of the same compound?
A: Its normalized growth is 0.865.

Q: What about the normalized growth (locus YMR001C, strain CDC5, stronger effect = lower value) of the same compound?
A: The normalized growth was 0.938.

Q: What about the normalized growth (locus YMR205C, strain PFK2 (second series), stronger effect = lower value) of the same compound?
A: Its normalized growth is 0.879.

Q: What about the normalized growth (locus YMR277W, strain FCP1, stronger effect = lower value) of the same compound?
A: The normalized growth was 0.939.

Q: What about the normalized growth (locus YNL006W, strain LST8, stronger effect = lower value) of the same compound?
A: Its normalized growth is 0.951.

Q: What about the normalized growth (locus YNL020C, strain ARK1, stronger effect = lower value) of the same compound?
A: The normalized growth was 0.875.

Q: And the normalized growth (locus YNL161W, strain CBK1, stronger effect = lower value)?
A: Its normalized growth is 0.954.

Q: What about the normalized growth (locus YNL183C, strain NPR1, stronger effect = lower value) of the same compound?
A: Its normalized growth is 0.863.

Q: What about the normalized growth (locus YNL207W, strain RIO2, stronger effect = lower value) of the same compound?
A: The normalized growth was 0.946.

Q: What about the normalized growth (locus YNL222W, strain SSU72, stronger effect = lower value) of the same compound?
A: The normalized growth was 0.941.

Q: And the normalized growth (locus YNL307C, strain MCK1 (second series), stronger effect = lower value)?
A: Its normalized growth is 0.842.

Q: What about the normalized growth (locus YOL078W, strain AVO1, stronger effect = lower value) of the same compound?
A: The normalized growth was 0.934.

Q: And the normalized growth (locus YOL136C, strain PFK27, stronger effect = lower value)?
A: The normalized growth was 0.859.

Q: What about the normalized growth (locus YOR061W, strain CKA2, stronger effect = lower value) of the same compound?
A: The normalized growth was 0.854.

Q: What about the normalized growth (locus YOR119C, strain RIO1, stronger effect = lower value) of the same compound?
A: Its normalized growth is 0.965.

Q: What about the normalized growth (locus YOR231W, strain MKK1, stronger effect = lower value) of the same compound?
A: The normalized growth was 0.879.

Q: And the normalized growth (locus YOR329C, strain SCD5, stronger effect = lower value)?
A: The normalized growth was 0.958.

Q: And the normalized growth (locus YPL031C, strain PHO85, stronger effect = lower value)?
A: The normalized growth was 0.862.

Q: What about the normalized growth (locus YPL153C, strain RAD53, stronger effect = lower value) of the same compound?
A: The normalized growth was 0.847.

Q: What about the normalized growth (locus YPL204W, strain HRR25, stronger effect = lower value) of the same compound?
A: The normalized growth was 0.828.

Q: What about the normalized growth (locus YPL209C, strain IPL1, stronger effect = lower value) of the same compound?
A: The normalized growth was 0.95.

Q: And the normalized growth (locus YPL256C, strain CLN2, stronger effect = lower value)?
A: The normalized growth was 0.899.

Q: What about the normalized growth (locus YPR025C, strain CCL1, stronger effect = lower value) of the same compound?
A: Its normalized growth is 0.945.

Q: What about the normalized growth (locus YPR106W, strain ISR1, stronger effect = lower value) of the same compound?
A: The normalized growth was 0.951.

Q: And the normalized growth (locus YPR111W, strain DBF20, stronger effect = lower value)?
A: The normalized growth was 0.99.

Q: And the normalized growth (strain NNK1, stronger effect = lower value)?
A: The normalized growth was 0.949.

Q: What about the normalized growth (strain TSCII, stronger effect = lower value) of the same compound?
A: Its normalized growth is 0.941.
